Structures are written as SMILES. Active and inactive are the calls of the source. Calls follow the shape of the full dose curve.

The experiment deals with Estrogen receptor (Homo sapiens) (UniProt P03372). The experiment can be described thus: qHTS assay to identify small molecule agonists of the estrogen receptor alpha (ER-alpha) signaling pathway in the presence of an antagonist (AID 1259383). Also: top concentration of the series differs between compounds; nearly all actives have a fitted effect of over 15% in size. The settings on record: VM7Luc4E2 cells, ERE-luciferase, +ICI-182,780, 22 h; series mostly up to 92.4 µM. From the text: National Center for Advancing Translational Sciences [NCATS] NIH Chemical Genomics Center [NCGC] U.S. Environmental Protection Agency [EPA] National Institutes of Environmental Health Sciences [NIEHS] National Toxicology Program [NTP] Assay overview: Estrogen receptor (ER), a member of nuclear hormone receptor plays an important role in development, metabolic homeostasis and reproduction. Two subtypes of ER, ER-alpha and ER-beta, have similar expression patterns with some uniqueness in both types. Endocrine disrupting chemicals (EDCs) and their interactions with steroid hormone receptors like ER causes disruption of normal endocrine function. Therefore, it is important to understand the effect of environmental chemicals in ER signaling pathway. For identifying ER agonists, VM7Luc4E2 cell line has been used in the current assay. VM7Luc4E2 cell line (provided by Denison MS, University of California) endogenously expresses full-length ER-alpha and is stably transfected with a plasmid containing four estrogen responsive elements (ERE) upstream of a luciferase reporter gene. This current screening for measuring luciferase reporter gene activity using VM7Luc4E2 cells against Tox21 10K library collection is a confirmation study on agonist mode screening in presence of ER-antagonist (ICI-182,780) at 10.0nM final concentration.
Chain of Estrogen receptor (Homo sapiens) (P03372 whole entry, looked up): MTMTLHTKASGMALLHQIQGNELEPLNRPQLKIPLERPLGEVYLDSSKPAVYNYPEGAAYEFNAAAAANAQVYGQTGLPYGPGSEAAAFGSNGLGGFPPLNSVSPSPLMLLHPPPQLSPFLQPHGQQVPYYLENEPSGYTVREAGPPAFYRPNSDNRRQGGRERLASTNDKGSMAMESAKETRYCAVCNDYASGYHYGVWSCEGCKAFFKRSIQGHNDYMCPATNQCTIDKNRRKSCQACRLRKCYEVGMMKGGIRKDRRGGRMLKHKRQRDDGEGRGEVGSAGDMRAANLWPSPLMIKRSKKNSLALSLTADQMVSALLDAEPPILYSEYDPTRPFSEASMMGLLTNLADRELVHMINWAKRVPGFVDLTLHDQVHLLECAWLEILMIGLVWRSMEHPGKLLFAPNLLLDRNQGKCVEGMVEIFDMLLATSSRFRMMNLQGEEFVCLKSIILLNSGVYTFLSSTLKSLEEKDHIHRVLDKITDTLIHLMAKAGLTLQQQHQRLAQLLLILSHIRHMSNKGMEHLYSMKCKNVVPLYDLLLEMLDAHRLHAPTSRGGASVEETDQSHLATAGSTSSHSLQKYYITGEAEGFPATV
Assay Protocol Summary: VM7Luc4E2 cells were cultured in phenol red free assay medium containing 10% charcoal stripped FBS for 5 days prior to the assay. The cells were dispensed at 4,000 cells in 4uL of assay medium per well into white wall/solid-bottom 1536-well plates (Corning Life Sciences, Corning, NY) using a Multidrop Combi (Thermo Fisher Scientific Inc., Waltham, MA) dispenser. After the assay plates were incubated at 37C and 5% CO2 for 24hr, 1uL of 10.0nM (final concentration) ICI-182,780 or assay buffer was added using two separate tips of Flying Reagent Dispenser (FRD, Aurora Discovery, San Diego, CA). Then 23nL of compounds dissolved in DMSO at 15 concentrations and positive controls or DMSO only was transferred to the assay plates by a Pintool station (Wako, San Diego, CA). The assay plates were incubated at 37C and 5% CO2 for 22hr. For luciferase read, 4uL/well ONE-Glo reagent (Promega Corporation, Madison, WI) was added to each well using FRD and after 30min incubation at room temperature, luminescence signal was measured on ViewLux plate reader (PerkinElmer, Shelton, CT).
For orientation: In qHTS, concentration-response curves come from the screen itself.
Take `CC(=O)N(CC(O)CO)c1c(I)c(C(=O)NCC(O)CO)c(I)c(C(=O)NCC(O)CO)c1I` (stereo not given): the result was inactive.

Regarding `COc1cccc2sc(N)nc12`, the result was inactive.

As for `Nc1ccc(S(=O)(=O)NC(=O)c2ccccc2)cc1`, the result was inactive.

Consider `N#CCCOCCOCCC#N`, for which the outcome was inactive.

In the case of `C=CCOCC(O)CCl` (stereo not given), the result was inactive.

Regarding `COC(=O)CCC(=O)O`, the outcome was inactive.

Take `C=C[Si](C)(C)O[Si](C)(C)C=C`: the result was inactive.

In the case of `O=[Si]=O`, the result was inactive.

As to `CCC(C)N` (stereo not given), the result was inactive.

For the molecule `CC(C)SCc1ccco1`, the result was inactive.

With `CC(=O)OCC(=O)[C@@]1(O)[C@H](OC(C)=O)C[C@H]2[C@@H]3CCC4=CC(=O)C=C[C@]4(C)[C@@]3(F)[C@@H](O)C[C@@]21C`, the result was inactive.

For `CCNC(=O)NCCCOc1cccc(CN2CCCCC2)c1`, the result was inactive.

For the molecule `Cc1cc(C)cc([N+](=O)[O-])c1`, the result was inactive.

In the case of `CCCCCC1Nc2cc(C(F)(F)F)c(S(N)(=O)=O)cc2S(=O)(=O)N1` (stereo not given), the result was inactive.

On to `CCN(CCC#N)c1ccccc1`, for which the result was inactive.

For the molecule `O=C(COCCOCCOCC(=O)Nc1c(I)cc(I)c(C(=O)O)c1I)Nc1c(I)cc(I)c(C(=O)O)c1I`, the outcome was inactive.

In the case of `O=S1(=O)CCCC1`, the result was inactive.

Consider `CCS(=O)(=O)CCn1c([N+](=O)[O-])cnc1C`, for which the result was inactive.

In the case of `O=C1OC(=O)c2cc(Oc3ccc4c(c3)C(=O)OC4=O)ccc21`, the result was inactive.

As for `F[Si-2](F)(F)(F)(F)F`, the result was inactive.

For `NC(=O)NNC(N)=O`, the result was inactive.

For `CCCCCCCCC(=O)OCC`, the outcome was inactive.

Turning to `CCN1CN(CC)CN(CC)C1`, the result was inactive.

In the case of `O=C(O)/C=C/c1ccccc1`, the result was inactive.

As for `CC(C)CCCC(C)CC=O` (stereo not given), the result was inactive.

As for `Nc1cc(C(=O)O)ccc1Cl`, the result was inactive.

`C=CCOc1c(Br)cc(Br)cc1Br`: the outcome was inactive.

As for `Cc1ccccc1OCC1CO1` (stereo not given), the outcome was inactive.

In the case of `O=C(/C=C/c1ccccc1)NCCO`, the result was inactive.

With `CCOC(=O)C(C)(C)C`, the result was inactive.

Take `CCCCC(=O)N(C)C`: the result was inactive.

Consider `CC(=O)OC[C@H]1O[C@@H](OC(C)=O)[C@H](OC(C)=O)[C@@H]1OC(C)=O`, for which the result was inactive.

In the case of `CCCCCCCCCCCCCCCCCCN(C)C`, the outcome was inactive.

In the case of `CCCCCCCCCCCCCC(=O)OC`, the outcome was inactive.

Regarding `CC(=O)Nc1ncc([N+](=O)[O-])s1`, the outcome was inactive.

`CCCCC(CC)CNC(=O)CC(C)OC(=O)CCC(=O)O` (stereo not given): the outcome was inactive.

Take `CO[Si](CCCCl)(OC)OC`: the outcome was inactive.

As for `CC(Cl)COP(=O)(OCC(C)Cl)OCC(C)Cl` (stereo not given), the result was inactive.

Regarding `CCC(C)(C)C1CCC(=O)CC1`, the outcome was inactive.

On to `C[Si]1(C)N[Si](C)(C)N[Si](C)(C)N1`, for which the result was inactive.

The values above are taken from PubChem BioAssay (Tox21).
